Compound activity as filed in PubChem BioAssay.
The list is not random: actives were taken first. Their share in the collection is about 3.1%.
Tau fluor counter – counter-screen for tau fibril formation inhibitors; tau K18 P301L Alexa594 fluorescence, heparin fibrillization; Potency, µM (highest dose often 57.7 µM), for inactives: top-dose activity change, negative = decrease; 0.93% of 280,000 active; AID 1463; also: nearly all actives have a fitted effect of over 55% in size
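Human tau K18 P301L (15 uM unlabeled, 0.24 uM Alexa 594-labeled) in 100 mM sodium acetate pH 7 with 20 uM heparin, 6 hr at 37 C. ThT 30 uM added, 1 hr ambient; Alexa 594 FP and total fluorescence read at 555/632 nm.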
TRb SRC2 PPI – inhibitors of human thyroid hormone receptor beta-SRC2 interaction | AID 1469 | TRbeta-SRC2 peptide binding, fluorescence polarization; receptor liganded with 1 µM T3 | Potency, µM (series often up to 106 µM), for inactives: at the highest dose activity change, negative = inhibition, actives largely listed as inhibitors | 0.065% of 280,000 active;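 also: plate controls were bound peptide for no effect and peptide without receptor for full effect; nearly all actives have a fitted effect of over 50% in size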
Target sequence (P10828 whole entry, looked up): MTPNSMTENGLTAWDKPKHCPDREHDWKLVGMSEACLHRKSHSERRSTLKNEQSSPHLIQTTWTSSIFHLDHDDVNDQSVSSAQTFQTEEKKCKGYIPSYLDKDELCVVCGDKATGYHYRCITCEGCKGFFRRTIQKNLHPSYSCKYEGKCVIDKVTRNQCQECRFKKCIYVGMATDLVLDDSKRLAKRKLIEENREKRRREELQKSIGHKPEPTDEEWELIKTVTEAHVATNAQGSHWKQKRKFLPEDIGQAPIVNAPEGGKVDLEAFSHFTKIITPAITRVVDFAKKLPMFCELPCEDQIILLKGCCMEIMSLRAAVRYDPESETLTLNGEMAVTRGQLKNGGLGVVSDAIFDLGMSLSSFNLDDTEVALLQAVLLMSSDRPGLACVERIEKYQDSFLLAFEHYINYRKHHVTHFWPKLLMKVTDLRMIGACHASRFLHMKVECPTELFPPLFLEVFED
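Binding of a 20-amino-acid Texas Red SRC2 peptide (20 nM) to TRb ligand-binding domain (0.6 uM) with agonist T3 at 1 uM was followed by fluorescence polarization after a 5 hr room-temperature incubation.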
TexasRed fluor – alters Texas Red total fluorescence, flagging assay interference; TRb/SRC2 Texas Red total fluorescence interference; Potency, µM (highest dose often 106 µM), for inactives: at the highest dose fluorescence change, negative = quenching; 0.29% of 280,000 active; active = well fitted curve in either direction with a large enough effect; inconclusive = small, poorly fitted or top-dose-only effect
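Flags fluorescent or light-absorbing compounds by total fluorescence, S + 2P, at 555 nm excitation and 632 nm emission. Mixture: 20 nM Texas Red SRC2 peptide, 0.6 uM human TRb LBD, 1 uM T3, 5% DMSO; compound exposure 5 h at ambient temperature.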
Tau ThT inhib – blocks human tau fibril formation measured by thioflavin T | AID 1460 | 2.1% of 270,000 active | Potency, µM (doses to about 57.4 µM), for the others: at the top dose activity, negative = inhibition, usual class: inhibitors | P10636 | recombinant tau K18 P301L (four-repeat tau fragment), heparin-induced fibrillization, ThT fluorescence; also: nearly all actives have a fitted effect of over 55% in size
Target sequence (P10636 561-689 P618L limits assumed): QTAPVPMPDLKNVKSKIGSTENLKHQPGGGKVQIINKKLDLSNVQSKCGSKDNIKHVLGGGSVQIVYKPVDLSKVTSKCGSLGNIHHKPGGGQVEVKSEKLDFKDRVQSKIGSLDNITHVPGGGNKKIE
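Heparin-induced fibrillization of the P301L-mutant K18 repeat-domain fragment of human tau was followed by ThT binding in quantitative high-throughput format.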
Tau fibril FP – blocks human tau fibril formation measured by polarization; Potency, µM (series often up to 57.7 µM), without a hit: top-dose activity, negative = inhibition, usual class: inhibitors; P10636; K18 P301L tau heparin fibrillization, Alexa594 FP, 6 h; 0.39% of 280,000 active; also: nearly all actives have a fitted effect of over 55% in size
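Compound effects on tau fibrillization are measured by Alexa 594 fluorescence polarization (ex 555, em 632 nm). K18 P301L tau is used at 15 uM with 0.24 uM labeled tracer, and 20 uM heparin induces aggregation over 6 hr at 37 C.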
Active calls of the source: *; ? = inconclusive; . = no result shown; [ ] = another dose, or the depositor's remark. Unless noted, calls follow the shape of the dose curve; as a rule, active = well fitted curve in the direction sought with a large enough effect; inconclusive = small, poorly fitted or top-dose-only effect, or another doubt; inactive = no such curve, though single readings can be large; an effect the other way counts as inactive or inconclusive. Unless noted, % is scaled to controls: 0 for no effect and ±100 for the full control effect; potency is read from the fitted curve at half-maximal effect.

SMILES	Tau fluor counter	TRb SRC2 PPI	TexasRed fluor	Tau ThT inhib	Tau fibril FP
COc1ccc(-c2[nH]ncc2-c2ccc(Cl)cc2)c(O)c1	?	-6%	0%	-5%	6%
CCc1ccc(N2CSC3=C(C#N)C(c4cccs4)CC(=O)N3C2)cc1 (stereo not given)	-19%	4%	-1%	13µM*	?
Cc1ccc(-c2cn(-c3cccc(Cl)c3)c(S(=O)(=O)CC(=O)Nc3ccccc3F)n2)cc1	-30%	-6%	-1%	?	?
O=c1c(C(c2ccc(Cl)cc2)c2c(O)nc3n(c2=O)CCCS3)c(O)nc2n1CCCS2	-28%	3%	-1%	11µM*	?
Cc1ccc(-c2nc(N=Nc3ccc(O)cc3)n[nH]2)cc1	-27%	-3%	-3%	2.5µM*	-2%
C[Si](Cl)(Cl)c1ccccc1	.	-1%[201 µM]	0%[201 µM]	.	.
CCOC(=O)/C(C#N)=C1\C(=O)N(Cc2ccccc2)c2ccccc21	?	6%	-1%	35µM*	?
CC1C/C(=C/c2ccccn2)C(=O)/C(=C/c2ccccn2)C1 (stereo not given)	-14%	-7%	1%	10µM*	8.9µM*
Cc1cc(C)cc(NC(=O)c2cccc(N3CCCS3(=O)=O)c2)c1	-5%	0%	0%	-9%	-6%
COc1ccc(-c2nc(N=Nc3ccc(O)cc3)n[nH]2)cc1	-20%	-8%	-12%	2.8µM*	1%
Cc1nc(-c2ccc(S(=O)(=O)NCc3ccc(F)cc3)cc2)co1	-3%	-1%	-4%	4%	-5%
COc1ccc(NC(=O)N2CCN(c3ccc([N+](=O)[O-])cc3)CC2)cc1OC	-23%	-10%	4%	8.9µM*	-4%
CCC(C)C(=O)Nc1nc(C)c(-c2csc(Nc3cc(OC)ccc3OC)n2)s1 (stereo not given)	14µM*[quencher]	3%	-4%	?	?
O=C(Cc1cccs1)NC1C(=O)N2C(C(=O)[O-])=C(C[n+]3ccccc3)CSC12 (stereo not given)	-24%	8%	2%	16µM*	?
COc1cc(/C=C2\SC(=O)N(CC(=O)Nc3cccc(C)c3)C2=O)cc([N+](=O)[O-])c1O	?	2%	-12%	13µM*	-2%
Cc1ccc(CNC(=O)CCCN2C(=O)c3cccnc3Oc3ccc(Cl)cc32)cc1	-2%	-9%	18µM*[quencher]	2%	3%
COc1ccc(NC(=O)Cn2c(=O)n(Cc3ccccc3)c(=O)c3sc4ccccc4c32)cc1	-19%	-4%	-1%	1%	-18%
COc1cc(/C=C2\SC(N)=NC2=O)ccc1OCC(=O)Nc1ccc(C)cc1	-22%	-3%	0%	?	?
CCCC[n+]1c(C)sc2cc(OC)ccc21	-7%	0%	-2%	?	2%
COc1ccc(OC)c(NC(=O)c2ccc3nc(C(C)C)oc3c2)c1	-19%	5%	-4%	-13%	1%
COC(=O)[C@@]1(Cc2ccc(OC)cc2)[C@H]2c3cc(C(=O)N(C)C)n(Cc4ccc(C)c(F)c4F)c3C[C@H]2CN1C(=O)c1ccccc1	-16%	2%	-5%	-18%	-3%
O=C(NCCc1ccccc1)c1ccc(CSc2nc3ccncc3n2Cc2ccccc2F)cc1	-22%	6%	6%	4%	2%
Cc1nc(C)c(-c2csc(Nc3ccc(F)cc3)n2)s1	20µM*[quencher]	2%	-3%	?	?
CC1=NOC(=O)/C1=C\c1ccc(-c2cc(Cl)ccc2Cl)o1	-29%	-1%	-2%	?	-1%
O=[N+]([O-])c1ccc(/C=N\N2CCN(c3ccc(Cl)cc3)CC2)cc1	-16%	-1%	-4%	2.2µM*	3%
SMILES	Tau fluor counter	TRb SRC2 PPI	TexasRed fluor	Tau ThT inhib	Tau fibril FP
O=C(NCCn1cc(SCc2ccc(Br)cc2)c2ccccc21)c1cccs1	?	12%	5%	?	-11%
CCN(CC)c1ccc(/C=C2\SC(=O)N(C(C)C)C2=O)o1	?	5%	0%	25µM*	4%
CCOc1ccc(-c2c(C)nn3c(C)c(C(=O)Nc4cc(C)cc(C)c4)cnc23)cc1OCC	-10%	-7%	?	-16%	10%
COc1cc(-c2nc3sccn3c2Nc2c(C)cccc2C)ccc1O	?	-5%	0.004µM*[quencher]	16µM*	22µM*
COc1ccc(NS(=O)(=O)c2cccc(C(=O)N/N=C/c3cn(-c4ccccc4)nc3-c3ccc(OC)cc3)c2)cc1	?	-6%	-4%	?	32µM*
Cc1ccc(NC2=C/C(=N/S(=O)(=O)c3cccs3)c3ccccc3C2=O)cc1	8.9µM*[quencher]	-3%	0%	?	-1%
COc1ccc(CCNC(=O)c2c(C)nn(-c3ccc(F)cc3)c2-n2cccc2)cc1OC	-10%	9%	-2%	-5%	3%
Cc1ccc(C)c(N2CCN(C(=O)Cn3nc(Cc4cccnc4)c4ccccc4c3=O)CC2)c1	0%	4%	0%	-5%	-2%
Cc1cccc(Cn2c(=O)n(CCCC(=O)NCc3ccccc3Cl)c(=O)c3ccccc32)c1	-4%	-3%	-1%	-7%	2%
CCC(=O)OCCNc1cc(SCCC(=O)OC)c2nonc2c1[N+](=O)[O-]	?	-1%	?	7.9µM*	?
O=C1NN(c2ccccc2)C(=O)/C1=C/c1ccc(-c2ccc(Cl)c(C(=O)O)c2)o1	?	5%	0%	7.1µM*	-9%
O=c1/c(=C\c2cccc(O)c2)sc2nc(-c3ccccc3)c(-c3ccccc3)n12	?	0%	-3%	11µM*	25µM*
COc1ccc(N=Cc2sc(O)c3ccccc23)cc1	7.1µM*[quencher]	-1%	-23%	?	?
C/C(=N\Nc1ccccc1)c1cc2ccccc2oc1=O	?	1%	-2%	11µM*	?
CCc1nnc(N/N=C/c2ccc(-c3ccc([N+](=O)[O-])cc3)o2)n1N	?	6%	-3%	1.8µM*	?
Cc1nn(S(=O)(=O)c2ccc(Br)cc2)c(C)c1S(=O)(=O)N1CCCCCC1	-13%	2%	-3%	-10%	-12%
COc1ccc(-c2cc(C(=O)NCc3cccs3)no2)cc1	0%	5%	-1%	-6%	6%
CCOC(=O)C1CCN(C(c2cccc(F)c2)c2c(O)cc(C)n(CCOC)c2=O)CC1 (stereo not given)	-7%	6%	1%	?	-12%
Cc1cc(C)cc(NC(=O)Nc2ccc(-n3ccc(C(F)(F)F)n3)cc2)c1	?	0%	-7%	3%	18µM*
CCCCN(CC)CCCNC(=O)CS(=O)(=O)Cc1nc(-c2ccc(C)cc2)oc1C	-1%	-11%	2%	3%	-1%
O=C(O)c1cccc(-c2ccc(/C=N/Nc3ccc([N+](=O)[O-])cc3)o2)c1	16µM*[quencher]	0%	-13%	.	-9%
O=C(O)c1ccc(N/N=C/c2ccc(-c3cccc(Cl)c3)o2)cc1	20µM*[quencher]	-6%	-8%	.	3%
